Where “and” joins values, the source holds several entries; their conditions need not be identical. Equal values may be shown once. Records with an inconclusive call do not appear. Entries that show only a call come without a potency. Some compounds were tested as several samples or in several runs, with calls that do not always agree. Calls of active or inactive are those of the source. Unless noted, the call rests on the fitted dose curve.
Columns and labels:
[1] = Nuclear factor erythroid 2-related factor 2/antioxidant responsive element (Nrf2/ARE) small molecule agonists: qHTS cell viability counter screen in human keratinocytes (AID 1919968; active means well fitted cell-killing curve with a large enough effect in the repeat runs; further: nearly all actives have a fitted effect of over 55% in size; further: potency means the concentration at half of the fitted maximal effect)
Procedure, shortened: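 Seed 1,500 KeratinoSens cells per well, then incubate 5 h at 37 C/5% CO2. Add compounds in DMSO and incubate 23 h. Add CellTiter-Fluor, wait 1 h and read fluorescence.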

[2] = Nuclear factor erythroid 2-related factor 2/antioxidant responsive element (Nrf2/ARE) small molecule agonists: luciferase reporter gene qHTS assay in human keratinocytes (AID 1919969); further: nearly all actives have a fitted effect of over 35% in size; further: potency means the concentration at half of the fitted maximal effect
[3] = target: Gonadotropin-releasing hormone receptor (Homo sapiens) (UniProt P30968); experiment: Human gonadotropin-releasing hormone receptor (GnRHR) small molecule agonists, calcium flux assay in GnRHR-HEK293 cells (AID 1920063); further: nearly all actives have a fitted effect of over 35% in size; further: potency means the concentration at half of the fitted maximal effect
Procedure, shortened: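 Cells: HEK293 stably expressing human GnRHR. Steps: overnight (18 h) culture, 1 h calcium dye loading at 37 C, compound addition, kinetic fluorescence read at 480/540 nm. Each compound tested at 15 concentrations in triplicate.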

[4] = G protein-coupled receptor (GPCR) small molecule agonists, calcium flux assay: HEK293 wild type cell line counter screen (AID 1920065)
Procedure, shortened: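 Counter-screen of the Tox21 10K library for non-specific calcium release: dye-loaded cells received compounds in DMSO and were monitored by kinetic fluorescence (480/540 nm, 3 min). Fifteen concentrations, run in triplicate.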

[5] = p53 small molecule agonists, cell-based qHTS assay with human liver microsomes (AID 1963577)
Procedure, shortened: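 p53RE-bla cells, 4,000/well, compound added after 5 h, with human liver microsomes 0.5 mg/mL and NADPH 0.5 mg/mL final; 16 h at 37 C, then LiveBLAzer 2 h RT, fluorescence.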

[6] = p53 small molecule agonists, cell-based qHTS assay with rat liver microsomes (AID 1963578)
Procedure, shortened: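 p53RE-bla cells, 4,000/well, pre-incubated 5 h, then given compounds plus rat liver microsomes (0.5 mg/mL final) and NADPH (0.5 mg/mL final). Incubation 16 h at 37 C; beta-lactamase reporter read by LiveBLAzer fluorescence after 2 h at room temperature.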

[7] = p53 small molecule agonists, cell-based qHTS assay with human liver microsomes: qHTS cell viability counter screen (AID 1963579); further: nearly all actives have a fitted effect of over 45% in size; further: potency means the concentration at half of the fitted maximal effect
Procedure, shortened: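 p53RE-bla cells, 4,000/well, dosed 5 hours after plating, with human liver microsomes (0.5 mg/mL final) plus NADPH (0.5 mg/mL final), 16 hours at 37 C. Viability read as CellTiter-Glo luminescence after 30 min at room temperature.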

[8] = p53 small molecule agonists, cell-based qHTS assay with rat liver microsomes: qHTS cell viability counter screen (AID 1963580); further: nearly all actives have a fitted effect of over 45% in size
Procedure, shortened: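 Intracellular ATP, by CellTiter-Glo luminescence, defines viability. HCT-116 p53RE-bla cells, 4,000 per well, were compound-treated in the presence of rat liver microsomes and NADPH for 16 h at 37 C.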

[9] = p53 small molecule agonists, cell-based qHTS assay: qHTS cell viability counter screen (AID 1963581); further: nearly all actives have a fitted effect of over 45% in size
Procedure, shortened: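 Cells: HCT-116 with p53 response element-driven beta-lactamase. Treatment: 16 h, 37 C, compounds in DMSO. Read: CellTiter-Glo luminescence after 30 min RT.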

[10] = p53 small molecule agonists, cell-based qHTS assay (AID 1963582; active means well fitted activation curve with a large enough effect in the signal ratio in the repeat runs, not every such curve was filed as active; the % refers to the signal ratio)
Procedure, shortened: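 Quantitative HTS in p53RE-bla cells: after a 5 h settling period, compounds delivered in DMSO were left on cells for 16 h at 37 C, and reporter induction was measured as fluorescence following 2 h substrate loading.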

[11] = target: 5-hydroxytryptamine receptor 2A (Homo sapiens) (UniProt P28223); experiment: 5-hydroxytryptamine receptor 2A (HTR2A) small molecule antagonists, cell-based qHTS assay (AID 1963586); further: nearly all actives have a fitted effect of over 45% in size; further: potency means the concentration at half of the fitted maximal effect
Procedure, shortened: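 Antagonist-mode intracellular calcium assay: DOI (4 nM) added after 5 min compound pre-incubation at room temperature to dye-loaded HTR2A-CHO cells. Fluorescence followed for 3 min, sampled every second.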

[12] = target: 5-hydroxytryptamine receptor 2A (Homo sapiens) (UniProt P28223); experiment: 5-hydroxytryptamine receptor 2A (HTR2A) small molecule agonists, cell-based qHTS assay (AID 1963587); further: nearly all actives have a fitted effect of over 30% in size; further: potency means the concentration at half of the fitted maximal effect
Procedure, shortened: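 Kinetic calcium-flux fluorescence (2 min, 1 sec intervals) after compound addition in agonist mode. HTR2A-CHO cells were cultured 18 h, then dye-loaded 1 h at 37 C.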

[13] = target: Muscarinic acetylcholine receptor M1 (Homo sapiens) (UniProt P11229); experiment: Cholinergic receptor muscarinic 1 (CHRM1) small molecule antagonists, cell-based qHTS assay (AID 1963588); further: nearly all actives have a fitted effect of over 40% in size; further: potency means the concentration at half of the fitted maximal effect
Procedure, shortened: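 CHRM1-CHO calcium-flux assay, antagonist mode. Cells were seeded 18 h, dye-loaded 1 h at 37 C and given compound for 5 min at RT, then acetylcholine was added at 50nM. FDSS fluorescence was read 3 min; 15 concentrations, three runs.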

[14] = target: Muscarinic acetylcholine receptor M1 (Homo sapiens) (UniProt P11229); experiment: Cholinergic receptor muscarinic 1 (CHRM1) small molecule agonists, cell-based qHTS assay (AID 1963589); further: nearly all actives have a fitted effect of over 35% in size
Procedure, shortened: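 Agonist-mode qHTS in CHO cells stably carrying human muscarinic M1. Intracellular calcium is tracked by fluorescence every second after compound transfer; each compound runs at 15 concentrations in three independent runs.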

[15] = cAMP Responsive Elements (CRE) small molecule antagonists, cell-based qHTS assay (AID 1963591; active means well fitted inhibition curve with a large enough effect in the signal ratio in the repeat runs, not every such curve was filed as active; the % refers to the signal ratio)
Procedure, shortened: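 Antagonist mode: test compounds are co-incubated with the adenylyl cyclase activator NKH477 (0.25 uM final) on CRE-bla HEK293T cells for 3 h at 37 °C, followed by LiveBLAzer substrate loading.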

[16] = target: Beta-2 adrenergic receptor (Homo sapiens) (UniProt P07550); experiment: Adrenergic beta2 receptor (ADRB2) small molecule antagonists, cell-based qHTS assay (AID 1963592); further: series mostly up to about 92 µM; nearly all actives have a fitted effect of over 50% in size
Procedure, shortened: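 Cells (CHO, stable ADRB2 overexpression) incubated 18-20hr at 37C; compounds added from DMSO; agonist mix (1nM isoproterenol, 100uM IBMX, 25uM Ro-20-1724) added; 0.5hr RT; d2-cAMP and anti-cAMP-cryptate added; 1hr RT; 665/615 nm read.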

[17] = target: Beta-2 adrenergic receptor (Homo sapiens) (UniProt P07550); experiment: Adrenergic beta2 receptor (ADRB2) small molecule agonists, cell-based qHTS assay (AID 1963593);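 further: CHO cells stably overexpressing human ADRB2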
Procedure, shortened: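 CHO cells stably over-expressing ADRB2 were plated overnight at 37C, then dosed with compounds plus a stimulation mix containing 100uM IBMX and 25uM Ro-20-1724 for 0.5hr at room temperature. cAMP was measured by HTRF competition, 1hr.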

[18] = target: D(2) dopamine receptor (Homo sapiens) (UniProt P14416); experiment: Dopamine D2 receptor (DRD2) small molecule antagonists, cell-based qHTS assay (AID 1963595; active means well fitted inhibition curve with a large enough effect in the signal ratio in the repeat runs, with a control signal flat; the % refers to the signal ratio; further: potency means the concentration at half of the fitted maximal effect)
Procedure, shortened: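 DRD2-HEK293; 0.1 mM Ro20-1724; cpd 10 min RT; NKH477 200 nM + quinpirole 12 nM, 30 min RT; HTRF cAMP (cAMP-d2/anti-cAMP cryptate), 665/620 nm ratio after 1 h.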

[19] = cAMP Responsive Elements (CRE) small molecule agonists, cell-based qHTS assay (AID 1963590)
Procedure, shortened: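 Agonist mode qHTS in CRE-bla HEK 293T cells: compounds dosed from DMSO for 3 h at 37 C/5% CO2, followed by LiveBLAzer B/G FRET substrate for 2 h at room temperature.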

[20] = target: D(2) dopamine receptor (Homo sapiens) (UniProt P14416); experiment: Dopamine D2 receptor (DRD2) small molecule agonists, cell-based qHTS assay (AID 1963594); further: nearly all actives have a fitted effect of over 35% in size
Procedure, shortened: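 cAMP accumulation in DRD2-HEK293 cells measured by HTRF after 1 h detection; compounds added 10 min before NKH477 (200nM […]) forskolin-analogue stimulation, 30 min at room temperature, with Ro20-1724 present at 0.1 mM final.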

Sequence of Beta-2 adrenergic receptor (Homo sapiens) (P07550 whole entry, looked up): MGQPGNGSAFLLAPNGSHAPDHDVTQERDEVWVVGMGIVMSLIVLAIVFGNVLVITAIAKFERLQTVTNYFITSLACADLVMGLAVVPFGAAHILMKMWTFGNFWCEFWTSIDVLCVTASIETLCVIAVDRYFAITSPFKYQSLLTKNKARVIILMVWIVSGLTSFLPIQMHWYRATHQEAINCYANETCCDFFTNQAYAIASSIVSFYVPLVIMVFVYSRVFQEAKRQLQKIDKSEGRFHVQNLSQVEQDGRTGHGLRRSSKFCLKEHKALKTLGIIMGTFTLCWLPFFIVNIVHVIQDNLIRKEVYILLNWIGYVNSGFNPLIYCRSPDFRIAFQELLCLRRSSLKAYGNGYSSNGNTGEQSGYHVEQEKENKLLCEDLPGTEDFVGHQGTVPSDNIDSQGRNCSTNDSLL
Sequence of Gonadotropin-releasing hormone receptor (Homo sapiens) (P30968 whole entry, looked up): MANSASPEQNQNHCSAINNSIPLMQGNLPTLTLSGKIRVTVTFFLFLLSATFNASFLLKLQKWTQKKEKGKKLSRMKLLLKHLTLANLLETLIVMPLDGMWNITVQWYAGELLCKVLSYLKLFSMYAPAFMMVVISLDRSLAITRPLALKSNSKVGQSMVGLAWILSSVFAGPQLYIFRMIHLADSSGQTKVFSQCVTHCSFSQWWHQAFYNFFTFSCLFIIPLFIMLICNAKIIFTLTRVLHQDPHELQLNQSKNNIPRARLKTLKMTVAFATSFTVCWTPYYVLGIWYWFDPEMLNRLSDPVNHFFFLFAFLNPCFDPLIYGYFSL
Sequence of Muscarinic acetylcholine receptor M1 (Homo sapiens) (P11229 whole entry, looked up): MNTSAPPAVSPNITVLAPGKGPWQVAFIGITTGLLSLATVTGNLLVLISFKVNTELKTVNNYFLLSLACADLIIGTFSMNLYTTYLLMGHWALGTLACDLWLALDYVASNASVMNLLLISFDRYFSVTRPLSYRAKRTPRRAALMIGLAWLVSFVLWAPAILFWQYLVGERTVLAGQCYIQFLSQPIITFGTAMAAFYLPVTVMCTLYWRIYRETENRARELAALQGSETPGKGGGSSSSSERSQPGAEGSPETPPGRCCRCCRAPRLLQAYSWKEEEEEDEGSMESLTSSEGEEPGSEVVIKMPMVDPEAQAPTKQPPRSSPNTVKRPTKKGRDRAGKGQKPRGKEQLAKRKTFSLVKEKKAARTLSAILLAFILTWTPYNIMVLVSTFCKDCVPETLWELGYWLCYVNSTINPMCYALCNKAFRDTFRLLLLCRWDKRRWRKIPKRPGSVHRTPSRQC
Sequence of D(2) dopamine receptor (Homo sapiens) (P14416 whole entry, looked up): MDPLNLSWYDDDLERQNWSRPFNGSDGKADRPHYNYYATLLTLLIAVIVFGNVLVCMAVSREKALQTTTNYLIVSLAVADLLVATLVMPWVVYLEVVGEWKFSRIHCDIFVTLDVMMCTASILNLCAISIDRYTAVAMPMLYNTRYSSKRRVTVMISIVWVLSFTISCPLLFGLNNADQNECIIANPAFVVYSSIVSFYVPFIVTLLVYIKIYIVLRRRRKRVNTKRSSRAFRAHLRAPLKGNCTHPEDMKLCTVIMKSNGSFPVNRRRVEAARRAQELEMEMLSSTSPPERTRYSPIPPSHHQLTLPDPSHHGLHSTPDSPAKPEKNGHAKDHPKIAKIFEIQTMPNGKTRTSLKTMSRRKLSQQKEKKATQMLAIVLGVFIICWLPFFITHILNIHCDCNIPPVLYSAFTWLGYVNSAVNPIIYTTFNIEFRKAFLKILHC
Sequence of 5-hydroxytryptamine receptor 2A (Homo sapiens) (P28223 whole entry, looked up): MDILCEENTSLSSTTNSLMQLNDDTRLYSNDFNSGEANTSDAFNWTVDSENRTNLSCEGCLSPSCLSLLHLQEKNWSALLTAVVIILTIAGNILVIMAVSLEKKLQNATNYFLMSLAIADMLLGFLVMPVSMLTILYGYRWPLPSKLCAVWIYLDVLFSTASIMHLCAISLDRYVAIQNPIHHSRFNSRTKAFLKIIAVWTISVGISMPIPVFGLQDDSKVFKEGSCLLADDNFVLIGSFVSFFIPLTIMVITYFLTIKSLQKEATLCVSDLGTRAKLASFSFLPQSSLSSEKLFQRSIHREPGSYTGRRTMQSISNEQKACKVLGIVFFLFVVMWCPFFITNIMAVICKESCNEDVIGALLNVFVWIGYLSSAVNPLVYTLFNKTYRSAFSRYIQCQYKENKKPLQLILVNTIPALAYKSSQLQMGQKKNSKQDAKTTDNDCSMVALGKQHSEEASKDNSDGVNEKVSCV

Structure (SMILES) | Potency [1] | Potency [2] | Potency [3] | Potency [4] | Potency [5] | Potency [6] | Potency [7] | Potency [8] | Potency [9] | Potency [10] | Potency [11] | Potency [12] | Potency [13] | Potency [14] | Potency [15] | Potency [16] | Potency [17] | Potency [18] | Potency [19] | Potency [20]
CC(=O)N(CC(O)CO)c1c(I)c(C(=O)NCC(O)CO)c(I)c(C(=O)NCC(O)CO)c1I (centres undefined) | inactive | inactive | inactive | inactive | inactive | inactive | inactive | inactive | inactive | inactive | inactive | inactive | inactive | inactive | inactive | inactive | inactive | inactive |  | 
NC(=O)c1ccc(N)cc1 | inactive | inactive | inactive | inactive | inactive | inactive | inactive | inactive | inactive | inactive | inactive | inactive | inactive | inactive | inactive |  | inactive |  | inactive | inactive
c1cnccn1 | inactive | inactive | inactive | inactive | inactive | inactive |  |  | inactive | inactive |  | inactive | inactive | inactive | inactive | inactive |  | inactive | inactive | inactive
CC(=O)OCC1=C(C(=O)O)N2C(=O)[C@@H](NC(=O)Cc3cccs3)[C@H]2SC1 | inactive | inactive | inactive | inactive | inactive | inactive | inactive | inactive | inactive | inactive | inactive | inactive | inactive |  | inactive |  | inactive | inactive | inactive | inactive
OCCCCl | inactive | inactive | inactive | inactive | inactive | inactive | inactive | inactive | inactive |  | inactive | inactive | inactive | inactive | inactive |  | inactive |  | inactive | inactive
CCCCCCCCSCCO | inactive | inactive | inactive | inactive | inactive | inactive | inactive | inactive | inactive | inactive | inactive | inactive |  | inactive |  |  | inactive | inactive | inactive | inactive
CC(C)C(=O)O | inactive | inactive | inactive | inactive | inactive | inactive | inactive | inactive |  | inactive |  | inactive | inactive | inactive | inactive | inactive |  | inactive | inactive | inactive
CCCCC1CCC(O)CC1 (centres undefined) | inactive | inactive | inactive | inactive | inactive | inactive | inactive | inactive | inactive | inactive | inactive | inactive | inactive | inactive | inactive | inactive | inactive | inactive |  | inactive
Clc1ccccc1C(c1ccccc1)(c1ccccc1)n1ccnc1 | 30.6 µM (active) | inactive | inactive | inactive | inactive | inactive | inactive | inactive |  | inactive |  |  |  |  |  | inactive | inactive | 61.1 µM (active) |  | 
COc1nc(C)nc(NC(=O)NS(=O)(=O)c2ccccc2OCCCl)n1 | inactive | inactive | inactive | inactive | inactive | inactive |  | inactive | inactive | inactive | inactive | inactive | inactive | inactive | inactive | inactive |  | inactive | inactive | inactive
CCCOC(C(=O)OC1CCN(C)CC1)(c1ccccc1)c1ccccc1 | inactive | 10.6 µM (active) | inactive | inactive | inactive | inactive | inactive |  | inactive | inactive | inactive | inactive | 729 nM (active) | inactive | inactive | inactive |  | inactive | inactive | inactive
CN1[C@@H]2CC[C@H]1CC(NC(=O)n1c(=O)[nH]c3ccccc31)C2 (some centres undefined) | inactive | inactive | inactive | inactive | inactive | inactive | inactive | inactive | inactive |  | inactive | inactive | inactive | inactive | inactive | inactive | inactive | inactive | inactive | inactive
COC(=O)Cc1cccc2ccccc12 | inactive | inactive | inactive | inactive | inactive | inactive | inactive |  | inactive | inactive |  |  |  | inactive | inactive | inactive | inactive | inactive | inactive | inactive
O=C1C=CC(=O)O1 | inactive | inactive | inactive | inactive | inactive |  | inactive | inactive | inactive | inactive | inactive | inactive | inactive | inactive | inactive | inactive | inactive | inactive | inactive | inactive
CCCCCCCCCCCCCCCC[N+](C)(C)CC | 54.6 µM (active) | inactive | 13.8 µM (active) | inactive | inactive | inactive | 45.9 µM (active) and inactive | inactive | inactive | inactive | 13.3 µM (active) and 11.6 µM (active) | 43.8 µM (active) | 422 nM (active) and 65 nM (active) | inactive |  | inactive |  | inactive |  | inactive

Reference: PubChem BioAssay (Tox21)
